# Test results published in PubChem BioAssay (NCATS).
# Unmarked numbers belong to inactive results. Records with an inconclusive call do not appear. The source made the active and inactive calls. Unless noted, the call rests on the fitted dose curve; in most records, active means well fitted curve in either direction with a large enough effect (not every such curve was filed as active); inconclusive means small, poorly fitted or top-dose-only effect, or another doubt; inactive means flat fitted curve, though single readings scatter.
# Tests used:
# [1] = target: Lysosomal acid glucosylceramidase (Homo sapiens) (UniProt P04062); experiment: Glucocerebrosidase-p2 (AID 348; in the data active means potency below about 10 µM; further: potency means the concentration at half of the fitted maximal effect); settings: purified GBA, blue fluorogenic substrate, 40 min
# Lysosomal acid glucosylceramidase (Homo sapiens), sequence (P04062 whole entry, looked up): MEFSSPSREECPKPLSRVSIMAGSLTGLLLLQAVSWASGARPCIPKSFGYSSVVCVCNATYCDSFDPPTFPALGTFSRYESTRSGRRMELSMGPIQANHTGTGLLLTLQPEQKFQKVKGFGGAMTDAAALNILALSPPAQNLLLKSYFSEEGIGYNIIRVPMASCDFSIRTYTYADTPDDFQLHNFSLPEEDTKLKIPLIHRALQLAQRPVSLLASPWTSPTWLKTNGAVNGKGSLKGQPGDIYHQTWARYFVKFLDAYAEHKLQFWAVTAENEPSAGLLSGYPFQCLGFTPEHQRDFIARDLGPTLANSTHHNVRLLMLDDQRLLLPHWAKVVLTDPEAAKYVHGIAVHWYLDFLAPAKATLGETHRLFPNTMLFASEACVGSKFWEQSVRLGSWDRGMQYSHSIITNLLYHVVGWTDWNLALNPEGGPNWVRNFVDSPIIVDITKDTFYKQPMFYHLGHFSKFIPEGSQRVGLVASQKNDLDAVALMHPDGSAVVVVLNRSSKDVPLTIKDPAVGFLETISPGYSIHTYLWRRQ
# Procedure, shortened: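 Normal human glucocerebrosidase (0.2 nM) with blue fluorogenic substrate (80 uM final) in citrate/phosphate pH 5.9 with 10mM sodium taurocholate, 0.01% tween-20; 40 min RT, NaOH/glycine stop; fluorescence Ex 365/Em 440; AC50 from a titration from 0.6 nM upwards.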
# [2] = AP1 Signaling Pathway (AID 357); settings: ME-180 AP-1-bla reporter, EGF-induced, beta-lactamase ratio, 5 h; at 7.69 µM (top of the series) unless noted;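 further: ME-180 reporter cells stimulated with EGF at its EC50 level; on the % scale 0 is the no-effect control and ±100 the full control effect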
# Procedure, shortened: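 In this screen, ME-180 cells in Opti-MEM with 0.5% dialyzed FBS received EC50 EGF and compound titrations for 5 h. AP-1 reporter beta-lactamase was detected via CCF4 ratio, giving AC50 for positive and negative modulators.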
# [3] = Stat Signaling Pathway (AID 446); settings: ME-180 SIE beta-lactamase reporter, IL-6 stimulated, 5 h; at 7.69 µM (top of the series) unless noted;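 further: ME-180 cervical cancer cells given 40 pM IL-6 alongside compound; SIE-controlled beta-lactamase reporter measured as 460/530 nm FRET emission ratio; on the % scale 0 is the no-effect control and ±100 the full control effect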
# Procedure, shortened: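 FRET read-out (405 nm excitation, 460/530 nm emission) of a beta-lactamase reporter under a STAT-inducible element in ME-180 cervical carcinoma cells. Cells with compound receive 40 pM IL-6 for 5 h. Values are normalised to AC90 stimulation and AC90 JAK-inhibitor controls.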
# [4] = target: Glucocorticoid receptor (Homo sapiens) (UniProt P04150); experiment: GR-EFC Redistribution (AID 451; calls by dose curve; further: potency means the concentration at half of the fitted maximal effect); settings: CHO-K1 GR-EFC translocation, beta-gal luminescence, 2 h
# Glucocorticoid receptor (Homo sapiens), sequence (P04150 whole entry, looked up, the tested form may be a part): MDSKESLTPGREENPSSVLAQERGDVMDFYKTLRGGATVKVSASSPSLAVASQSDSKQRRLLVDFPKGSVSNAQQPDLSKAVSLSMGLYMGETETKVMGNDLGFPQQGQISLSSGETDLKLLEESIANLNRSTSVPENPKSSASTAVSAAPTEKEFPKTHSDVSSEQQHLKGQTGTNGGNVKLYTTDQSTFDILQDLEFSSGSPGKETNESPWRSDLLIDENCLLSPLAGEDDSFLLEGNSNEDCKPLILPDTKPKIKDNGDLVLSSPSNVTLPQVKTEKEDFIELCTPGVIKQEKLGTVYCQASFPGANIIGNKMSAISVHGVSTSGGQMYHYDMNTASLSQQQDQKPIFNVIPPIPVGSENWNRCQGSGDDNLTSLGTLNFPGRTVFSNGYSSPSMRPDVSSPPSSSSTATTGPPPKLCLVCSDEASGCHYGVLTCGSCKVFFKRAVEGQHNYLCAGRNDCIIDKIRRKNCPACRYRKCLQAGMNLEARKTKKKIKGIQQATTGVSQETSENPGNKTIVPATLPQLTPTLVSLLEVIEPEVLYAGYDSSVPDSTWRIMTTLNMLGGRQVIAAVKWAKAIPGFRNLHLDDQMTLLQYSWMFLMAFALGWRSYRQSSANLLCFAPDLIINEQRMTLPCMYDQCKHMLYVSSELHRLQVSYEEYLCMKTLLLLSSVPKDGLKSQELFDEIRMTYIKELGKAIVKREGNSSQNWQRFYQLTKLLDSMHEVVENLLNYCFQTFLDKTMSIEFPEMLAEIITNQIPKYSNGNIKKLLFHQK
# Procedure, shortened: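 CHO-K1 cells expressing nuclear EA and GR-ED fragments of b-gal; compounds titrated up to 46 uM final, 2 h at 37 C. GR nuclear translocation read as complemented b-gal luminescence after 1 h RT detection.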
# [5] = target: Mitogen-activated protein kinase 10 (Mus musculus) (UniProt Q61831); experiment: JNK3 AlphaScreen Assay (AID 530); settings: JNK3 lysate, c-Jun phosphorylation; series mostly up to 57.1 µM;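 further: kinase came from lysate of stimulated human HepG2 cells; signal reports phosphorylation of biotinylated GST-cJun 1-79 at Ser73 with 10 µM ATP; on the % scale 0 is the no-effect control and ±100 the full control effect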
# Procedure, shortened: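 HepG2 lysate (IL-1b/TNFa pre-activated) + biotin-GST-cJun 1-79 + anti-pSer73 cJun; cpd titration, 15 min RT; ATP 10 uM start; Tris pH 7.6, MgCl2, DTT, vanadate; beads in EDTA buffer; AlphaScreen.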
# [6] = qHTS Assay for Identification of Small Molecule Agonists for Hypoxia Response Element Signaling Pathway (AID 914; active means well fitted activation curve with a large enough effect in the signal ratio, with a control signal flat, not every such curve was filed as active; the % refers to the signal ratio; further: potency means the concentration at half of the fitted maximal effect; on activation: % of control where 0% means no effect); settings: ME-180 (cervical carcinoma) HRE-bla reporter, beta-lactamase ratio, CoCl2, 17 h; activation: active compounds read high
# Procedure, shortened: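 In Opti-MEM containing 0.5% dialyzed FBS and 10 mM HEPES, ME-180 HRE-bla cells received a compound titration and EC50 CoCl2. They were incubated 17 hours, then CCF4-loaded 2.5 hours at room temperature before ratio reading.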
# [7] = Primary qHTS for small molecule stabilizers of the endoplasmic reticulum resident proteome: Secreted ER Calcium Modulated Protein (SERCaMP) assay (AID 1508630; active means well fitted curve in the direction sought with a large enough effect; an effect the other way counts as inactive or inconclusive; further: on the % scale 0 is the no-effect control and ±100 the full control effect); settings: SH-SY5Y GLuc-SERCaMP (Gaussia luciferase released on ER calcium loss) secretion, thapsigargin, luminescence; series mostly up to 38.4 µM
# Procedure, shortened: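 The SH-SY5Y reporter protocol was run at 3 concentrations up to 38.3 uM (primary) or 11 concentrations (follow-up): 16 h compound, 100 nM thapsigargin for 4 h, then extracellular luciferase luminescence.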
# [8] = target: Glucocorticoid receptor (Homo sapiens) (UniProt P04150); experiment: GR-GFP Redistribution (AID 450;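 active means compounds whose dose series gives a full or clear partial fitted curve of increased nuclear translocation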; further: potency means the concentration at half of the fitted maximal effect); settings: U2OS GR-GFP nuclear translocation, laser cytometry, 2 h
# [9] = target: Cytochrome P450 1A2 (Homo sapiens) (UniProt P05177); experiment: p450-cyp1a2 (AID 410; calls by dose curve; further: potency means the concentration at half of the fitted maximal effect;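 on activity change, negative = inhibition: -100% = full effect of reference inhibitor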); settings: recombinant CYP1A2, luciferin-ME demethylation, luminescence; series mostly up to 57 µM
# Cytochrome P450 1A2 (Homo sapiens), sequence (P05177 whole entry, looked up): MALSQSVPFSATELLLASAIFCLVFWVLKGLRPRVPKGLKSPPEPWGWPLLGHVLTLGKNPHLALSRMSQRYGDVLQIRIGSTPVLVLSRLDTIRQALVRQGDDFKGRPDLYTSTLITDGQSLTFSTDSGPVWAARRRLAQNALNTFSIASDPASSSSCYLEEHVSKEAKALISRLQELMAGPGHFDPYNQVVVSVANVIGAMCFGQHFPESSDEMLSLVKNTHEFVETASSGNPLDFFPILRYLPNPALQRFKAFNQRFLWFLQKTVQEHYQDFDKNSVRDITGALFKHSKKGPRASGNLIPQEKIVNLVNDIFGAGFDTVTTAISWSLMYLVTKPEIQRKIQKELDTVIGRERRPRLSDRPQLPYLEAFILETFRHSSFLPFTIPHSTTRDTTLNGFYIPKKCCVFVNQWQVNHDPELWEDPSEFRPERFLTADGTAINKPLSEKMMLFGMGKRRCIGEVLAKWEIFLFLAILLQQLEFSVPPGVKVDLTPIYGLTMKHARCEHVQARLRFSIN
# Procedure, shortened: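 20nM CYP1A2, 100uM Luciferin-ME (=Km), 100mM KPO4; cpd 10 min RT; +NADPH regen, 60 min RT; stop/detect 20 min; luminescence. Normalized to furafylline 57 uM = full inhibition.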
# [10] = target: 3',5'-cyclic-AMP phosphodiesterase 4B (Homo sapiens) (UniProt Q07343); experiment: qHTS Assay for Inhibitors of PDE-IV (AID 607; active means well fitted activation curve with a large enough effect in the main read-out, with a control signal flat, not every such curve was filed as active; further: % of control where 0% means no effect); settings: HEK293 ACTOne CNG channel cells, membrane potential fluorescence; series mostly up to 22.9 µM
# 3',5'-cyclic-AMP phosphodiesterase 4B (Homo sapiens), sequence (Q07343 whole entry, looked up): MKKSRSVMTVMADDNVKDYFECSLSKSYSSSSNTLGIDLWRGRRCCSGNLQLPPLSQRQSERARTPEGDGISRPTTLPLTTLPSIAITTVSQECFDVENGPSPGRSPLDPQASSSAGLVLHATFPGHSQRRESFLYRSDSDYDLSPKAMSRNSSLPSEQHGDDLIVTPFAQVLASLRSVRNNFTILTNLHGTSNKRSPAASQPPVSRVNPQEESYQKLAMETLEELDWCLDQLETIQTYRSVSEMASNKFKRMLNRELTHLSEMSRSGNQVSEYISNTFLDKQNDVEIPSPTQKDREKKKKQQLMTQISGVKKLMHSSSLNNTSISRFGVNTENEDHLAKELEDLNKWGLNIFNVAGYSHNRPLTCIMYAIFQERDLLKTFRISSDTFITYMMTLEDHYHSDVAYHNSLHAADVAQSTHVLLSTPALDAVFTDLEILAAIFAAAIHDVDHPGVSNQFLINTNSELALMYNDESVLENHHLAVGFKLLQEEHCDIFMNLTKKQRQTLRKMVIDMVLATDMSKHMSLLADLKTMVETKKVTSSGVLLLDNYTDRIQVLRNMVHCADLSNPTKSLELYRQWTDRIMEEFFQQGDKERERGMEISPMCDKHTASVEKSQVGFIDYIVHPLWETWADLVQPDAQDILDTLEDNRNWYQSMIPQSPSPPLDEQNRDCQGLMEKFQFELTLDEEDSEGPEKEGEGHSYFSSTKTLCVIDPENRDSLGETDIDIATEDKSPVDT
# Procedure, shortened: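 Cell-based read-out of cAMP via a modified cyclic nucleotide-gated channel and membrane potential dye (535/590 nm) in HEK293 cells expressing PDE4 endogenously. Compounds tested up to 22.9 uM final; 100 uM RO 20-1724 reference.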
# [11] = target: Cytochrome P450 2C9 (Homo sapiens) (UniProt P11712); experiment: qHTS Assay for Inhibitors and Substrates of Cytochrome P450 2C9 (AID 883; active means well fitted curve in the direction sought with a large enough effect; an effect the other way counts as inactive or inconclusive; further: on the % scale 0 is the no-effect control and ±100 the full control effect; nearly all actives have a fitted effect of over 60% in size); settings: recombinant CYP2C9, luciferin-H luminescence, 60 min; series mostly up to 57.1 µM
# Cytochrome P450 2C9 (Homo sapiens), sequence (P11712 whole entry, looked up): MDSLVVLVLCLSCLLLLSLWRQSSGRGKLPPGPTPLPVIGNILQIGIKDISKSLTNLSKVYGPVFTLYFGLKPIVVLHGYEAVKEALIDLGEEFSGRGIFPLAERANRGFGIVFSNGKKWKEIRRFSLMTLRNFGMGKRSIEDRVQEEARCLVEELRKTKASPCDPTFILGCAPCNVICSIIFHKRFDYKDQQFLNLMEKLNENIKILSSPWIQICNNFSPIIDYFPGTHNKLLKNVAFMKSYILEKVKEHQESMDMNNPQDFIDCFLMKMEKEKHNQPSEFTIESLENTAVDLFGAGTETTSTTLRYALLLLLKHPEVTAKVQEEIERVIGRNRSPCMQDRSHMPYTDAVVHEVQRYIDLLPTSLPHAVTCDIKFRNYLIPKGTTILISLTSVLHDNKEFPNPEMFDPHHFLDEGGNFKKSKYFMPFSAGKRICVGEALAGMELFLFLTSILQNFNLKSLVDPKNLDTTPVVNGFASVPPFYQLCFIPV
# Procedure, shortened: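 Human CYP2C9 (10nM) with Luciferin-H at 100uM (its KM) in 25mM KPO4; compound preincubated 10 min at 37C, then NADPH regeneration for 60 min at 37C. Luciferin read by luminescence after detection reagent; normalized to 57uM sulphaphenazole as full inhibition.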
# [12] = target: Cytochrome P450 3A4 (Homo sapiens) (UniProt P08684); experiment: qHTS Assay for Activators of Cytochrome P450 3A4 (AID 885; active means well fitted curve in the direction sought with a large enough effect; an effect the other way counts as inactive or inconclusive; further: nearly all actives have a fitted effect of over 65% in size); settings: recombinant CYP3A4, Luciferin-PPXE luminescence, 60 min; series mostly up to 57.1 µM
# Cytochrome P450 3A4 (Homo sapiens), sequence (P08684 whole entry, looked up): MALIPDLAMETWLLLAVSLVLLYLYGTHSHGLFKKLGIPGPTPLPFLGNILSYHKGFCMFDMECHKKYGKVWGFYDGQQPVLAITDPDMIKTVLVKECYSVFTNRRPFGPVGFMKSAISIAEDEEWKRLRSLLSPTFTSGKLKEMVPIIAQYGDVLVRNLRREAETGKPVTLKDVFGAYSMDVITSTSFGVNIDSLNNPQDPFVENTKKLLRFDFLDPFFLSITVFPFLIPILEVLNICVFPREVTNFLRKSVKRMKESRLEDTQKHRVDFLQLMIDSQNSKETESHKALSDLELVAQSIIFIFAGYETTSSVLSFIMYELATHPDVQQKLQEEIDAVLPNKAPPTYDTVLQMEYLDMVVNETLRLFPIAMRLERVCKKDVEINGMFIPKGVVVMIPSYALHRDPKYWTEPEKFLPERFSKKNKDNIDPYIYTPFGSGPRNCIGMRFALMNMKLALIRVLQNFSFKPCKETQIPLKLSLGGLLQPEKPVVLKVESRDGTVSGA
# Procedure, shortened: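 Luminescent readout of luciferin formed from 25 uM Luciferin-PPXE (KM level) by 20 nM CYP3A4 in 200 mM KPO4, with 60 min NADPH-driven reaction at room temperature after 10 min compound exposure. Ketoconazole (57 uM) defined 100% inhibition.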
# [13] = NFAT Signaling Pathway (AID 444); settings: Jurkat NFAT-bla M1, carbachol, beta-lactamase ratio, 5 h; at 7.69 µM (top of the series) unless noted
# Procedure, shortened: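 Jurkat cells with NFAT-driven β-lactamase reporter and co-expressed M1 receptor, stimulated with carbachol (final 1 uM, ~EC50), compound titration, 5 h at 37 °C. CCF4 loaded 1 h at RT; 460/530 nm ratio gave %activity and AC50.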
# [14] = target: Ubiquitin carboxyl-terminal hydrolase 1 (Homo sapiens) (UniProt O94782); experiment: Inhibitors of USP1/UAF1: Pilot qHTS (AID 504865; active means well fitted curve in the direction sought with a large enough effect; an effect the other way counts as inactive or inconclusive;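 further: rhodamine fluorescence freed from ubiquitin-rhodamine substrate followed over time; top concentration of the series differs between compounds; on the % scale 0 is the no-effect control and ±100 the full control effect; nearly all actives have a fitted effect of over 35% in size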); settings: purified USP1/UAF1, Ub-rhodamine cleavage fluorescence; series mostly up to 54.9 µM
# Ubiquitin carboxyl-terminal hydrolase 1 (Homo sapiens), sequence (O94782 whole entry, looked up): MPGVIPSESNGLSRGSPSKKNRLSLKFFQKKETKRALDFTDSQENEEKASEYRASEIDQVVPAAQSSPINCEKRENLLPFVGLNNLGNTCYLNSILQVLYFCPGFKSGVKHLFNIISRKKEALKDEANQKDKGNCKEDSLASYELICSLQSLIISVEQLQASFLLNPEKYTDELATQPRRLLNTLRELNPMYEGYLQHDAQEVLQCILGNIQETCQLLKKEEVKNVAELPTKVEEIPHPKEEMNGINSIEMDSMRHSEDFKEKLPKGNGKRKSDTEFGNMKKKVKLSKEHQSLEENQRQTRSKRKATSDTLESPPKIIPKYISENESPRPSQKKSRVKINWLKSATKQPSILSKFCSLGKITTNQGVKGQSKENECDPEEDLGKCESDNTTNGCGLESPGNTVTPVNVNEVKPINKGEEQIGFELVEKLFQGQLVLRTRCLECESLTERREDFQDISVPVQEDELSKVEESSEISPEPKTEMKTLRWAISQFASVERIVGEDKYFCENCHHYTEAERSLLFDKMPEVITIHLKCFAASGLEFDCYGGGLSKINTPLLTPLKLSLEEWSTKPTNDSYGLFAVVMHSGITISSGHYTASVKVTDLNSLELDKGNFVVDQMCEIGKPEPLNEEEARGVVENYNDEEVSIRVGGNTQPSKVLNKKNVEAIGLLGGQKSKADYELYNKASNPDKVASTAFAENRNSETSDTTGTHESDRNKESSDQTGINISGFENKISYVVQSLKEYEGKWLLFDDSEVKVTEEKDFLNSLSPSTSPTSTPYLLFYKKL
# Procedure, shortened: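 In 50mM HEPES pH 7.8 containing 0.5mM EDTA, 1mM TCEP, 0.1 mg/ml BSA and 0.01% Tween-20, 1nM USP1/UAF1 is exposed to compound for 15 min, then Ub-Rho (150nM final) is added and fluorescence is read over time.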
# [15] = target: Cytochrome P450 3A4 (Homo sapiens) (UniProt P08684); experiment: qHTS Assay for Inhibitors and Substrates of Cytochrome P450 3A4 (AID 884; active means well fitted curve in the direction sought with a large enough effect; an effect the other way counts as inactive or inconclusive; further: potency means the concentration at half of the fitted maximal effect; nearly all actives have a fitted effect of over 50% in size); settings: recombinant CYP3A4, Luciferin-PPXE luminescence; series mostly up to 57.1 µM
# Procedure, shortened: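 Luminescent readout of luciferin produced by CYP3A4 (20 nM) dealkylation of Luciferin-PPXE, 25 uM (its KM). NADPH-driven reaction ran 60 min at RT after 10 min compound preincubation; data scaled to 57 uM ketoconazole as 100% inhibition.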
# [16] = Confirmation and Secondary Assay for Modulators of Hemoglobin Beta Chain Splicing at IVS2 654 locus (AID 910; active means well fitted curve in the direction sought with a large enough effect; an effect the other way counts as inactive or inconclusive;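 further: HeLa cells stably carrying EGFP split by mutant beta-globin IVS2-654 intron; % of control where 0% means no effect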); settings: HeLa EGFP-654 splicing reporter, GFP fluorescence, 48 h; series mostly up to 38.3 µM
# Procedure, shortened: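 HeLa cells stably expressing EGFP interrupted by β-globin IVS2-654 intron, seeded overnight in Opti-MEM/2% FCS, then treated 2 days at 37 °C. Restored splicing read as total peak GFP intensity per well by laser scanning cytometry (488 nm excitation, 500–520 nm emission); 500 nM antisense PNA as control.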
# [17] = Confirmation and Secondary Assay for Modulators of Hemoglobin Beta Chain Splicing at IVS2 705 locus (AID 930; active means well fitted curve in the direction sought with a large enough effect; an effect the other way counts as inactive or inconclusive;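 further: HeLa cells stably expressing the EGFP-705 splicing reporter; GFP fluorescence per well restored by corrected splicing of the IVS2-705 intron in EGFP; % of control where 0% means no effect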); settings: HeLa EGFP-705 splicing reporter, GFP fluorescence, 48 h; series mostly up to 38.3 µM
# Procedure, shortened: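 Per-well GFP, captured at 1 x 8 µm resolution with 488 nm excitation, served as the read-out for HeLa EGFP-705 cells incubated 2 days with test compound versus DMSO.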
compound,measurement,setting,value
Cc1noc(C)c1C(=O)N1CCC2(CC1)CCN(C(c1ccccc1)c1ccccc1)CC2,Potency,[1],> 11.4 µM
same,"activity change, negative = inhibition",[2],-6.81%
same,"activity, negative = inhibition",[3],10.1%
same,Potency,[4],> 46 µM
same,Potency,[5],inactive
same,activation,[6],-2.4%
same,outcome,[7],inactive
O=c1c(-c2cccs2)nc2cnc(Oc3ccccc3)nc2n1-c1ccccc1,Potency,[1],> 11.4 µM
same,"activity change, negative = inhibition",[2],3.02%
same,Potency,[8],> 9.22 µM
same,Potency,[4],> 46 µM
same,Potency,[5],inactive
same,Potency,[6],2.51 µM (active)
same,outcome,[7],inactive
CCNc1ncc2nc(-c3ccccc3)c(=O)n(Cc3ccc(F)cc3)c2n1,Potency,[1],> 11.4 µM
same,Potency,[9],3.16 µM (active)
same,"activity, negative = inhibition",[3],82.9% [activator] (active)
same,Potency,[8],> 9.22 µM
same,Potency,[4],> 46 µM
same,Potency,[10],inactive
same,Potency,[11],inactive
same,Potency,[12],inactive
same,outcome,[7],inactive
CN(C)C(=O)c1ccc(-c2cc(N(C)Cc3ccco3)ncn2)cc1,Potency,[1],> 11.4 µM
same,Potency,[9],25.1 µM (active)
same,"activity change, negative = inhibition",[13],-13.4%
same,"activity, negative = inhibition",[3],16.7%
same,Potency,[8],> 46 µM
same,Potency,[4],> 46 µM
same,Potency,[5],inactive
same,Potency,[10],inactive
same,Potency,[14],inactive
same,outcome,[7],inactive
COc1ccc(CNc2nc(-c3ccccc3CN(C)C)nc3ccccc23)c(OC)c1,Potency,[1],> 11.4 µM
same,Potency,[9],10 µM (active)
same,"activity change, negative = inhibition",[13],-28%
same,"activity, negative = inhibition",[3],-17.2%
same,Potency,[8],> 46 µM
same,Potency,[4],> 46 µM
same,Potency,[5],inactive
same,"activity change, negative = inhibition",[11],25.6% [at 2.29 µM]
same,Potency,[15],7.94 µM (active)
same,Potency,[12],inactive
same,Potency,[16],inactive
same,outcome,[17],inactive
same,Potency,[14],inactive
same,outcome,[7],inactive
COc1ccc(C(=O)N2CCC3(CCCN(Cc4nccs4)C3)CC2)cc1,Potency,[1],> 11.4 µM
same,"activity change, negative = inhibition",[2],-4.03%
same,"activity, negative = inhibition",[3],-4.62%
same,Potency,[4],> 46 µM
same,Potency,[5],inactive
same,Potency,[10],inactive
same,Potency,[12],inactive
same,outcome,[7],inactive
O=S(=O)(c1ccccc1)N1CCC2(CCN(c3ncccn3)CC2)CC1,Potency,[1],> 11.4 µM
same,Potency,[9],inactive
same,"activity change, negative = inhibition",[13],-15.7%
same,"activity, negative = inhibition",[3],-15.6%
same,Potency,[4],> 46 µM
same,Potency,[5],inactive
same,Potency,[10],inactive
same,Potency,[12],inactive
same,outcome,[7],inactive
N#Cc1ccc(CN2CC3(CCN(C(=O)c4ccncc4)CC3)C2)cc1,Potency,[1],> 11.4 µM
same,"activity change, negative = inhibition",[2],9.93%
same,"activity, negative = inhibition",[3],6.61%
same,Potency,[5],inactive
same,Potency,[10],inactive
same,Potency,[12],inactive
same,outcome,[7],inactive
